Source: PubChem BioAssay AID1645853 (Buhrlage Lab, Dana-Farber Cancer Institute and Novartis …, 2021)
In all, about 47,000 compounds went through this assay and about 2,000 (4.3%) were called active. This excerpt belongs to a sample that is enriched for actives. A number with no mark means an inactive call. Cut-off read from the data, not from the text of the source: active = inhibition above about 30%; inactive = the rest.

Target: Ubiquitin carboxyl-terminal hydrolase 8 (Homo sapiens) (UniProt P40818)
Sequence (P40818 whole entry, looked up): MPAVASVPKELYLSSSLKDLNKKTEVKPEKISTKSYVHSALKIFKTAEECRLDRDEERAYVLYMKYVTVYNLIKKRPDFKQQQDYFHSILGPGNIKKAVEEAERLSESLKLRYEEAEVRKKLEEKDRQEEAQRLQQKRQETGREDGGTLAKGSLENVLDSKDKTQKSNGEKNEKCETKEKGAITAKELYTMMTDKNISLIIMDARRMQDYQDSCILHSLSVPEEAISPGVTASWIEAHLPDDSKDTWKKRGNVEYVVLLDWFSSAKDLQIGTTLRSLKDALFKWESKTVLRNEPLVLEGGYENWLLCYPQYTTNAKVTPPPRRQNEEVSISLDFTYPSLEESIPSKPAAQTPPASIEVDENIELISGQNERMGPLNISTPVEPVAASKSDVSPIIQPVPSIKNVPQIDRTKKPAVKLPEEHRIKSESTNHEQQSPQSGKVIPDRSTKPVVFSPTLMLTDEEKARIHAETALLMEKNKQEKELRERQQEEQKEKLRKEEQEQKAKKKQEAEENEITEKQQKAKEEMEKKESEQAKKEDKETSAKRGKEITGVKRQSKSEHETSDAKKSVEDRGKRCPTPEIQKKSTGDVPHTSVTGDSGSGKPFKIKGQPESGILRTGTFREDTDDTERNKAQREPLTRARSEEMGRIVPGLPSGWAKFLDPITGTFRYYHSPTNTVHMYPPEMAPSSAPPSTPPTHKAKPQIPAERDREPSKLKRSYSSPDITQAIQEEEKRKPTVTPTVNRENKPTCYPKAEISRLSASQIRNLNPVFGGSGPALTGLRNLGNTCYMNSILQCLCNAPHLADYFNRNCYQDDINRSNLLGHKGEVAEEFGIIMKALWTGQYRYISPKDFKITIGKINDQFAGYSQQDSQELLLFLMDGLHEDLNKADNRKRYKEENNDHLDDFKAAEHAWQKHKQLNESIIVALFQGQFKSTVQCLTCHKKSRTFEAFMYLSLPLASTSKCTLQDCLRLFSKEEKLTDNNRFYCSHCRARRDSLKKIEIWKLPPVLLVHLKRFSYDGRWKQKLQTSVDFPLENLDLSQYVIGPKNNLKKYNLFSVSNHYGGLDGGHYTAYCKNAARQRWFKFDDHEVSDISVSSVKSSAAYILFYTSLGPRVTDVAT
Assay: inhibitors of human USP8 deubiquitinase (AID 1645853)
Conditions: purified USP8, Ub-rhodamine cleavage fluorescence, 30 min; at 20 µM; hits give high values

Structure (SMILES)	inhibition
COc1cc(CN2CCCC(c3ncc(Cl)cc3S(C)(=O)=O)C2)cc(OC)c1 (stereo not given)	-1.79%
COc1ccc(C(=O)N2CCc3cc4ccccc4nc32)cc1OC	-4.03%
Cc1ccnc(SCc2nc(-c3ccc4c(c3)ncn4C)no2)n1	2.93%
O=C(NCc1ccc2c(c1)OCO2)c1cc2c(s1)CS(=O)(=O)C2	47.6% (active)
COc1ccccc1CNC(=O)c1c(O)c2cccnc2n(-c2ccccc2)c1=O	80.6% (active)
Cc1cc(C)n(CCC(=O)NCC2CCOCC2)n1	-2.76%
COCCn1cnc2c(-c3ccccc3)cn(CC(=O)NCc3ccccc3)c2c1=O	0.16%
CC1(C)[C@H](Cc2cc(-c3ccccc3)on2)C[C@@H]1NC(=O)C1CC1	-0.801%
Nc1c(-c2ccc(Cl)cc2)cnc2c(-c3ccccc3)c(COc3ccccc3)nn12	-0.15%
Cn1nc(C2CCCN(Cc3cc(F)cc(F)c3)C2)c2nccnc21 (stereo not given)	32.7% (active)
CC(=O)N1CCc2cc(S(=O)(=O)Nc3ccccc3N3CCN(C)CC3)ccc21	-8.86%
O=c1c(S(=O)(=O)N2CCCC2)cccn1Cc1cc(=O)n2ccccc2n1	-4.28%
O=C(COC(=O)CCc1nc2ccccc2c(=O)[nH]1)Nc1ccc(N2CCOCC2)cc1	2.83%
Cc1ccc(CNC(=O)CCCn2c(=O)c3sccc3n(CC(=O)OCc3ccccc3)c2=O)cc1	63.4% (active)
Cc1c(C)n(-c2cccnc2)c2ncn3nc(-c4ccccn4)nc3c12	-3.69%
COc1cccc(NC(=O)Nc2nccn(-c3ccccc3)c2=O)c1	5.06%
CCc1ccc(S(=O)(=O)NCC(O)COc2ccc(OC)cc2)cc1 (stereo not given)	-1.1%
O=C(CCc1nnc2n(Cc3ccccc3)c(=O)c3ccccc3n12)N1CCN(C(=O)c2ccco2)CC1	2.75%
O=C(CN1CCN(Cc2nc3ccccc3s2)CC1)N1CCc2ccccc21	-4.14%
O=C(CSc1nnc(-c2cccnc2)o1)N1CCN(c2ccc(F)cc2)CC1	19%
O=C(c1ccc(Cl)cc1)N1CCSc2cc(Cl)ccc21	12%
O=c1c2c(ncn2C2CCCC2)n(Cc2ccccc2)c(=O)n1Cc1ccccc1	1.24%
CCc1ccc(C(=O)N2CCN(c3nnc4ccccn34)CC2)cc1	-1.4%
CC(=O)NC(Cc1cccc(C)c1)C(=O)NC1CCN(C(=O)c2cccc(C)c2)CC1 (stereo not given)	-1.31%

Structure (SMILES)	inhibition
CC1=C(C(=O)Nc2ccccc2)C(c2cccs2)n2ncnc2N1 (stereo not given)	-32.6%
COc1cccc(-c2cc3c(=O)n(Cc4nc(-c5ccccc5C)no4)ccn3n2)c1	0.201%
O=C1c2ccccc2-c2nnc(-c3ccc(Oc4ccccc4)cc3)cc21	14.8%
O=C(CCCn1c(=O)c2ccccc2n(Cc2ccccc2F)c1=O)NC1CCCC1	5.2%
O=C(c1ccccc1)N1CCCCCC1C1CCNCC1 (stereo not given)	-4.33%
Cc1nn2c(S(=O)(=O)Nc3cccc(F)c3C)c(C)nc2s1	19.1%
COc1ccc(CC(=O)Nc2ccc3c(c2)CN(C(=O)c2ccco2)CC3)cc1	33.2% (active)
O=C(Nc1ccc2cn[nH]c2c1)c1cnn(-c2ccccc2)n1	59.1% (active)
Cc1cccc(N2CCN(S(=O)(=O)c3c[nH]c(-c4nnc(C)o4)c3)CC2C)c1 (stereo not given)	12.2%
CC(C)OC(=O)c1cc2c(ccn2-c2ccc(F)cc2)n1Cc1ccccn1	64% (active)
COc1cccc(CN2C(=O)c3ccccc3C2C(=O)NCc2ccccc2OC)c1 (stereo not given)	34.7% (active)
CC(C)NS(=O)(=O)c1ccc(NC(=O)c2cccnc2)cc1	4.16%
CCOc1ccc(-c2noc(-c3nn(-c4cccc(OC)c4)ccc3=O)n2)cc1	81.8% (active)
COc1ccccc1CNCc1c(C(=O)O)c(C)n(-c2ccccc2)c1C	27.6%
O=C(Nc1c2c(nn1-c1cccc(Cl)c1)CS(=O)(=O)C2)c1cccs1	9.3%
CCOc1cc(S(=O)(=O)Nc2ccc3cn[nH]c3c2)ccc1Cl	22.3%
Cc1noc(C2(NC(=O)Cc3ccccc3C)CCCCC2)n1	-1.15%
COCCN1C(=O)Cc2c(C)nc(C3(C)CCCN(c4cc(C)ncn4)C3)nc21 (stereo not given)	6.73%
CNc1nc(C2CCCN(C(C)=O)C2)nc2c1CCN(C(=O)c1oc3ccccc3c1C)C2 (stereo not given)	-2.25%
Cc1nn(C)c(C)c1CNC(=O)c1cc2cn(C3CCCC3)cc2s1	-141%
CCCCN(c1ccccc1)S(=O)(=O)c1cccc(C(=O)OCC(=O)NCc2ccc3c(c2)OCO3)c1	22.8%
COc1ccc(-c2ocnc2C(=O)NCc2ccc(OC)c(OC)c2)cc1	3.07%
O=C(Cn1cccc(-c2nc(-c3ccccc3)no2)c1=O)Nc1ccccc1F	90.4% (active)
COCCn1c(=O)[nH]c2cc(C(=O)NCCNc3ccc([N+](=O)[O-])cc3C#N)ccc2c1=O	55.6% (active)

Structure (SMILES)	inhibition
CCc1ccc(NC(=O)CSc2nc(-c3ccccc3F)nc3cc(=O)[nH]n23)cc1	-16%
O=C(NCc1ccncc1)c1nnn(-c2ccc(F)cc2)c1-c1ccncc1	5.41%
CC(=O)N1Cc2ccccc2OC2(CCN(CC(=O)Nc3cccc(C)c3C)CC2)C1	-15.9%
CCc1cccc(C)c1NC(=O)CSc1nc2c(c(=O)[nH]1)CCCC2	18%
COC(=O)c1cc2sc(Cl)cc2n1Cc1cc(=O)n2ccccc2n1	-9.48%
CS(=O)(=O)N(Cc1ccccc1F)c1ccc(Oc2ccc(N(Cc3ccccc3F)S(C)(=O)=O)cc2)cc1	0.186%
Cc1ccc(C)c(NC(=O)c2cn(C)cc3c(=O)n(-c4ccccc4)nc2-3)c1	-13.8%
O=C(C1Cc2ccccc2CN1S(=O)(=O)c1ccc2c(c1)OCCO2)N1CCCC1 (stereo not given)	1.43%
COc1cc(NC(=O)CSc2nc3ccncc3[nH]2)cc(OC)c1	1.79%
FC(F)(F)c1ccc(-c2cnc([C@@H]3COCCN3C3CCOCC3)[nH]2)cc1	2.96%
CCOC(=O)C1=C(CN2CCN(c3ccccc3OC)CC2)NC(=O)NC1c1cccc(OC)c1OC (stereo not given)	-6.79%
COc1cccc(CNC(=O)c2nnn(CC(=O)Nc3cc(C)ccc3C)c2N)c1	67.9% (active)
O=C(c1ccc(N2CCCC2)nn1)N1CCN(c2ccccn2)CC1	-50.6%
Cc1ccc2cc(CNc3ccccc3)c(=O)n(CC(=O)Nc3ccccc3C)c2c1	92.8% (active)
CCOC(=O)C1CCN(S(=O)(=O)c2cc3[nH]c4c(c3cc2CC)C(=O)CCC4)CC1	-25.1%
O=C(NC1CC2(CCOCC2)Oc2ccccc21)c1[nH]ncc1Cl (stereo not given)	3.95%
Cc1nc(-c2ccccc2)sc1-c1nc(-c2ccccc2)ncc1S(=O)(=O)c1ccccc1	63.3% (active)
Cc1ccc(F)cc1NC(=O)c1cnc(-c2ccccc2)nc1-c1ccncc1	12.2%
COc1cc2c(cc1OC)C(c1cccs1)N(C(=O)c1ccc3n[nH]nc3c1)CC2 (stereo not given)	6.71%
CCOc1ccccc1C(=O)NCC(c1ccco1)N1CCCC1 (stereo not given)	23.5%
O=C(C1CC1)N1CC[C@@H]2Oc3ccccc3S(=O)(=O)N(Cc3ccccc3)[C@H]2CC1	-86.6%
CCOC(=O)c1cc2c(ccn2C)n1CC(=O)N1CCc2ccccc2C1	-42.9%
O=[N+]([O-])c1ccc(S(=O)(=O)N2CCN(c3nc4ccccc4s3)CC2)cc1	-0.0867%
COc1cccc(C2c3[nH]c4ccccc4c3C[C@@H]3C(=O)N(Cc4ccc5c(c4)OCO5)CC(=O)N23)c1 (stereo not given in full)	13.4%

Structure (SMILES)	inhibition
Cc1ccc(-c2ncc(C(=O)Nc3ccccc3C)c(-c3ccncc3)n2)cc1	41% (active)
COc1ccc(-c2noc(C3(c4ccccc4)CCOCC3)n2)cc1	19.2%
CNC1C(OC2C(OC3C(O)C(O)C(OC(N)=O)C(O)C3N=C(N)N)OC(C)C2(O)CO)OC(CO)C(O)C1O (stereo not given)	0.384%
O=C(CCc1csc(NC(=O)c2ccc(=O)[nH]c2)n1)NCCc1c[nH]c2ccccc12	62.3% (active)
Cc1cccc(CNC(=O)CN2C(=O)C3CCCN3C(=O)c3cccc(C)c32)c1 (stereo not given)	5.77%
CCCCN(C)c1ccc2nnc(CCc3nc(-c4cc(OC)cc(OC)c4)no3)n2n1	84.8% (active)
O=C(Nc1cc(Cl)ccc1F)c1cnc(-c2ccccc2)nc1-c1ccncc1	-14%
Cc1nn(-c2ccccc2)c(C)c1S(=O)(=O)N1CCN(c2ccccn2)CC1	-28.5%
C[C@H](NC(=O)Cc1ccc(Cl)cc1)C(=O)N1CCC2(CC1)NCCc1[nH]cnc12	21.2%
O=c1c2ccccc2n(Cc2ccccc2Cl)c(=O)n1Cc1ccco1	-2.33%
COc1ccc(C(=O)NCC(c2cccnc2)S(=O)(=O)c2ccc(C)cc2)cc1OC (stereo not given)	-8.69%
N#Cc1ccccc1Cn1c(=O)n(CCCC(=O)NCc2ccc(F)cc2)c(=O)c2ccccc21	15.6%
c1ccc(-c2ccc(NCc3ccc4c(c3)OCO4)nn2)cc1	92% (active)
O=C1CC(C(=O)Nc2ccccc2F)N=C(N2CCN(c3ccccc3F)CC2)N1 (stereo not given)	3.41%
COc1cccc(CCNC(=O)Cc2cc(-c3ccc(C)cc3)on2)c1	-12.1%
Cc1ccn2cc(-c3ccc(NS(=O)(=O)c4cc(C)c(C)cc4C)cc3)nc2n1	21.4%
CCOC(=O)c1cc2c(ccn2C)n1CC(=O)N1CCC(C)CC1	-57.3%
C=C1CCC2[C@](C)(CCC[C@]2(C)C(=O)OC)[C@H]1CCc1ccoc1C[N+](C)(C)Cc1ccccc1 (stereo not given in full)	30.8% (active)
CCC(=O)Nc1nc2cc(NC(=O)c3ccc(OC)cc3)ccc2s1	47.8% (active)
COc1ccc(-c2csc(N)n2)c(O)c1	3.16%
CC(=O)Nc1ccc(S(=O)(=O)NCc2cn3ccccc3n2)cc1	-7.51%
COc1cccc(C(=O)OCc2csc(-c3ccccc3)n2)c1OC	4.14%
O=C(Cn1c(=O)n(Cc2ccc3c(c2)OCO3)c(=O)c2ccccc21)NCc1ccco1	8.11%
